Data published in PubChem BioAssay AID999 (SRMLSC, 2007).
Values without a mark were called inactive.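 How the source made its calls: active means viability at or below 21.59%, 3 SD under the median of tested compounds; inactive means the rest.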

experiment: growth suppression of PTEN-null HCT116 cells, cell-based, validation, diverse DP compound set (AID 999); details: CellTiter-Glo, 60 h, at 10 µM, stronger effect = lower value;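 further: 100% = median luminescence of untreated cell control wells and 0% = no signal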

SMILES | viability [%]
CN1C2CCC1CC(OC(=O)C(CO)c1ccccc1)C2 (stereo not given) | 94.2
C=C1C(=O)[C@]23[C@H](O)[C@H]1CC[C@H]2[C@@]12COC3(O)[C@H](O)[C@@H]1C(C)(C)CC[C@@H]2O | 76.4
O=c1c(O)c(-c2ccc(O)c(O)c2)oc2cc(O)cc(O)c12 | 72.4
COc1cc2c(c(OC)c1OC)-c1ccc(OC)c(=O)cc1[C@@H](NC(C)=O)CC2 | 32.5
C[C@@H]1CC2C3CCC4=CC(=O)C=CC4(C)[C@@]3(F)[C@@H](O)CC2(C)[C@@]1(O)C(=O)CO (stereo not given in full) | 105
Nc1ccn([C@H]2CC[C@@H](CO)O2)c(=O)n1 | 93.9
COc1ccc2cc([C@H](C)C(=O)O)ccc2c1 | 85.6
CC(=O)[C@H]1[C@H](C#N)CC2C3CC=C4C[C@@H](O)CCC4(C)C3CCC21C (stereo not given in full) | 94.8
COc1ccc2cc3[n+](cc2c1OC)CCc1cc2c(cc1-3)OCO2 | 82.9
COc1cc(CNC(=O)CCCC/C=C/C(C)C)ccc1O | 99.3
CC(C)CC(=O)N[C@H](C(=O)N[C@H](C(=O)N[C@@H](CC(C)C)[C@@H](O)CC(=O)N[C@@H](C)C(=O)N[C@@H](CC(C)C)[C@@H](O)CC(=O)O)C(C)C)C(C)C | 98.2
Cc1ccc(Cl)c(Nc2ccccc2C(=O)O)c1Cl | 98.1
CC(C)=CCC[C@](C)(O[C@@H]1O[C@H](CO)[C@@H](O)[C@H](O)[C@H]1O)[C@H]1CC[C@]2(C)[C@@H]1[C@H](O)C[C@@H]1[C@@]3(C)CC[C@H](O[C@@H]4O[C@H](CO)[C@@H](O)[C@H](O)[C@H]4O[C@@H]4O[C@H](CO)[C@@H](O)[C@H](O)[C@H]4O)C(C)(C)[C@@H]3[C@@H](O)C[C@]12C | 92
O=c1c(-c2ccc(O)cc2)coc2cc(O)ccc12 | 89.7
Cc1c(C)c2c(c(C)c1O)CCC(C)(COc1ccc(CC3SC(=O)NC3=O)cc1)O2 (stereo not given) | 79.8
CCN(CC)C(=S)SSC(=S)N(CC)CC | 89.6
C/C=C1/C2C=C(C)CC1(N)c1ccc(=O)[nH]c1C2 (stereo not given) | 93.8
CCn1cc(C(=O)O)c(=O)c2ccc(C)nc21 | 98.4
C[C@@H]1CC[C@]2(C(=O)O)CC[C@]3(C)C(=CCC4[C@@]5(C)C[C@@H](O)[C@H](O)[C@@](C)(CO)C5[C@H](O)C[C@]43C)C2[C@H]1C (stereo not given in full) | 84.7
COc1ccc(/C=C/c2cc(OC)cc(=O)o2)cc1 | 85.2
Cn1c(=O)c2[nH]cnc2n(C)c1=O | 97.1
c1ccc2nc3ccccc3cc2c1 | 99.8
CC1(C)CCC[C@@](C)([C@H]2CC[C@]3(C)[C@@H]2[C@H](O)C[C@@H]2[C@@]4(C)CC[C@H](O)C(C)(C)[C@@H]4[C@@H](O)C[C@]23C)O1 | 100
CC(=O)N1CCN(c2ccc(OC[C@H]3CO[C@](Cn4ccnc4)(c4ccc(Cl)cc4Cl)O3)cc2)CC1 | 70.7
CC1=C(/C=C/C(C)=C/C=C/C(C)=C/C=C/C=C(C)/C=C/C=C(C)/C=C/C(=O)[C@]2(C)C[C@@H](O)CC2(C)C)C(C)(C)C[C@H](O)C1 | 80.7
CC(C)C[C@H]1C(=O)N2CCC[C@H]2[C@]2(O)O[C@](NC(=O)[C@@H]3C=C4c5cccc6[nH]c(Br)c(c56)C[C@H]4N(C)C3)(C(C)C)C(=O)N12 | 76.4
CC12CC3(O)OC(O1)C1(COC(=O)c4ccccc4)[C@@H]3CC21O[C@@H]1O[C@H](CO)[C@@H](O)[C@H](O)[C@H]1O | 95.3
C[C@]12CC[C@@H]3c4ccc(O)cc4CC[C@H]3[C@@H]1CC[C@H]2O | 93.3
CC[N+](CC)(CC)CC(=O)Nc1c(C)cccc1C | 105
COc1ccc(CCN(C)CCCC(C#N)(c2ccc(OC)c(OC)c2)C(C)C)cc1OC (stereo not given) | 85.1
